According to PubChem BioAssay (NCI):
About 83,000 compounds went through this panel and 20% of them were active in at least one assay; those are over-represented in the sample as a whole.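 Interpretation: 100, growth as untreated; towards 0, rising growth inhibition; 0, no net growth; 0 to -100, cell death. Compounds scoring below 10 were considered active.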 Values without a mark were called inactive. Activity calls are given as the source filed them.

Columns and labels:
Assay in all cases: NCI-60 one-dose screen, 48 h (100 = growth as untreated, 0 = no growth, -100 = all killed)
Conditions in all cases: 10 µM unless noted
NCI-H23 lung = tested on: NCI-H23 lung
NCI-H226 lung = tested on: NCI-H226 lung
NCI-H322M lung = tested on: NCI-H322M lung
HOP-62 NSCLC = tested on: HOP-62 NSCLC
NCI-H460 lung = tested on: NCI-H460 lung
NCI-H522 lung = tested on: NCI-H522 lung
A549/ATCC NSCLC = tested on: A549/ATCC NSCLC
786-0 renal = tested on: 786-0 renal
COLO 205 colon = tested on: COLO 205 colon
DU-145 prostate = tested on: DU-145 prostate
K-562 leukemia = tested on: K-562 leukemia
MALME-3M melanoma = tested on: MALME-3M melanoma
MDA-MB-231 breast = tested on: MDA-MB-231 breast
RXF 393 renal = tested on: RXF 393 renal
SF-268 CNS = tested on: SF-268 CNS
SF-295 CNS = tested on: SF-295 CNS
SF-539 CNS = tested on: SF-539 CNS
UACC-257 melanoma = tested on: UACC-257 melanoma
M14 melanoma = tested on: M14 melanoma
HCT-15 colon = tested on: HCT-15 colon

Structure (SMILES) | growth (NCI-H23 lung) | growth (NCI-H226 lung) [%] | growth (NCI-H322M lung) [%] | growth (HOP-62 NSCLC) [%] | growth (NCI-H460 lung) | growth (NCI-H522 lung) | growth (A549/ATCC NSCLC) | growth (786-0 renal) [%] | growth (COLO 205 colon) [%] | growth (DU-145 prostate) [%] | growth (K-562 leukemia) | growth (MALME-3M melanoma) [%] | growth (MDA-MB-231 breast) [%] | growth (RXF 393 renal) [%] | growth (SF-268 CNS) [%] | growth (SF-295 CNS) | growth (SF-539 CNS) [%] | growth (UACC-257 melanoma) | growth (M14 melanoma) [%] | growth (HCT-15 colon) [%]
CCCCCCCCCCC[C@@H](C[C@H]1OC(=O)[C@H]1CCCCCC)OC(=O)[C@@H](CC(C)C)NC=O | 70.1% | 72.6 | 94.2 | 72.3 | 42.9% | 59.9% | 83.6% | 44.8 | 81 | 92.2 | 45.2% | 89.4 | 60.9 | 44.1 | 65.2 | 24.7% | 63.1 | 99.6% | 62.6 | 34.8
Cc1cc(C)n(C(=O)c2nn(-c3ccc(Cl)cc3)cc2O)n1 | 9.42% (active) | 44.9 | 37.2 | 47.8 | 5.55% (active) | 59.6% | 11.6% | 95.7 | 106 | 30 | 6.26% (active) | 117 | 77.4 | 39.1 | 39.9 | -4.15% (active) | 39.1 | 82.5% | 45.7 | 50.2
O=C(O)c1ccc(NC(=O)c2ccc(Nc3ccnc(C(F)(F)F)c3)cc2)cc1 | 98.4% | 100 | 121 | 103 | 113% | 103% | 103% | 103 | 101 | 106 | 94.1% | 103 | 109 | 97.9 | 98 | 108% | 104 | 99.6% | 107 | 92.1
COc1c(C)c2c(c(O)c1C/C=C(\C)CCC(=O)OCCN1CCOCC1)C(=O)OC2 | 19.4% | 50.2 | 33.2 | 34.9 | 2.48% (active) | -3.49% (active) | 5.79% (active) | 24.7 | 38.1 | 36.4 | 25.5% | 38.8 | 37.9 | 51.9 | 28.9 | 18.2% | 34.7 | 7.21% (active) | 19.8 | 15.5
COc1cc(C2CC(c3ccc(C)cc3)=NN2C(C)=O)ccc1Oc1ccnc2cc(Cl)ccc12 (stereo not given) | 59.9% | 45.4 | 79.9 | 16.4 | 32.3% | 41.4% | 68.7% | 21.9 | 99.2 | 74.8 | 93.3% | 94.7 | 35.7 | 26.7 | 41.9 | 14.9% | 23.1 | 102% | 106 | 90.7
ClC1=C(Cl)C(=C2C(Cl)=C(Cl)C(Cl)=C2Cl)C(Cl)=C1Cl | 97.9% | 101 | 97.7 | 90.1 | 103% | 79% | 90.2% | 103 | 103 | 106 | 87.1% | 106 | 110 | 106 | 102 | 99.2% | 104 | 92.3% | 102 | 106
CC(CCC(=O)O)(NC(=O)c1ccc([N+](=O)[O-])cc1)C(=O)O (stereo not given) | 98.4% | 111 | 107 | 92.8 | 107% | 106% | 107% | 105 | 107 | 104 | 99% | 106 | 113 | 115 | 104 | 106% | 105 | 99.4% | 102 | 113
O=C(CCc1nnc(Cn2ccnc2)o1)c1nc2ccccc2[nH]1 | 102% | 115 | 92.9 | 102 | 116% | 98.4% | 103% | 105 | 119 | 108 | 101% | 77.8 | 89.7 | 124 | 111 | 111% | 100 | 114% | 105 | 100
